Laboratory results: the supplement of paper PMC10646978
± gives the standard deviation.

Experiments:
Details in all cases: modulator concentration 10 µM
[1] = system: RAW-Dual (murine macrophage reporter line); assay: NF-kB reporter (SEAP) activity fold change vs agonist alone; higher = enhanced NF-kB activity
In short: (§1)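 RAW-Dual murine macrophage reporter cells were plated at 50 000 per well in 384-well plates, pin-transferred compound to 10 μM final, and pre-incubated for 1 hour at 37 °C before a PRR agonist was added and the cells incubated overnight. NF-κB activity was read from supernatant SEAP with QUANTI-Blue at 620 nm absorbance, and IRF activity from Lucia luciferase with QUANTI-Luc by luminescence. Each signal was expressed as fold change by dividing by the mean agonist-only control on the same plate. Two replicate plates were averaged, with errors obtained by propagation.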

[2] = system: RAW-Dual (murine macrophage reporter line); assay: IRF reporter (Lucia luciferase) activity fold change vs agonist alone; higher = enhanced IRF activity
In short: as §1

[3] = system: RAW-Dual (murine macrophage reporter line); assay: viability score (confluency relative to resting cells, overnight) (fraction); higher = more viable, active = viable (0.7 or more)
In short: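 RAW-Dual macrophages in 384-well plates were treated overnight with compound at 10 μM final. IncuCyte imaging recorded confluency, and IncuCyte software built two confluency masks across every imaged well. The viability score expresses confluency relative to resting cells and was judged against a cutoff, which a compound met only if both masks exceeded 70% of resting cells.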

[4] = agonist: CpG ODN 1826 0.5 ug/mL

SMILES | NF-kB reporter [1, 4] | NF-kB reporter ([1]; agonist: LPS 0.1 ug/mL) | NF-kB reporter ([1]; agonist: MPLA […]) | IRF reporter ([2]; agonist: 3'3'-cGAMP 10 ug/mL) | IRF reporter ([2]; agonist: LPS 0.1 ug/mL) | IRF reporter ([2]; agonist: MPLA […]) | viability score [3]
CCN(CC)CCNC(=O)c1cc(S(C)(=O)=O)ccc1OC.Cl | 1.02 ± 0.13 | 1.16 ± 0.078 | 0.975 ± 0.021 | 0.94 ± 0.056 | 0.989 ± 0.11 | 1 ± 0.13 | 0.998 (active)
COc1ccc(C(C)(C#N)CC#N)cc1 (configuration not stated) | 1.11 ± 0.089 | 0.941 ± 0.1 | 1.04 ± 0.1 | 1.06 ± 0.035 | 1.29 ± 0.19 | 1.47 ± 0.31 | 1.03 (active)
CCOC(=O)C1=C(C)NC(=S)NC1c1cccc(C)c1 (configuration not stated) | 0.93 ± 0.097 | 1.09 ± 0.097 | 1.05 ± 0.037 | 0.712 ± 0.17 | 0.944 ± 0.045 | 0.835 ± 0.057 | 0.975 (active)
CN(C)CCC(c1ccc(Br)cc1)c1ccccn1.O=C(O)/C=C\C(=O)O (configuration not stated) | 1.07 ± 0.14 | 1.15 ± 0.27 | 0.939 ± 0.052 | 0.71 ± 0.024 | 1.17 ± 0.34 | 0.918 ± 0.086 | 1.01 (active)
CCOC(=O)C(Oc1ccc2c(c1)oc(=O)c1cc(OC)ccc12)c1ccccc1 (configuration not stated) | 1.04 ± 0.062 | 0.998 ± 0.13 | 0.929 ± 0.025 | 0.977 ± 0.04 | 1.02 ± 0.089 | 1.11 ± 0.21 | 1 (active)
O=C(Nc1cc(C(F)(F)F)cc(C(F)(F)F)c1)c1ccc([N+](=O)[O-])cc1 | 0.977 ± 0.09 | 1.03 ± 0.14 | 1.02 ± 0.063 | 0.998 ± 0.03 | 1.42 ± 0.14 | 1.05 ± 0.075 | 1.01 (active)
CN(C)CCNC(=S)NC(=O)C12CCC3CC(CC(C3)C1)C2 | 0.978 ± 0.1 | 1 ± 0.094 | 0.982 ± 0.062 | 0.994 ± 0.033 | 1.5 ± 0.17 | 1.07 ± 0.068 | 1.01 (active)
CNC(=O)c1cccc(-c2noc(C3CN(C(=O)NC4CCCCC4)C3)n2)c1 | 1.06 ± 0.053 | 1.11 ± 0.11 | 1.03 ± 0.091 | 1.06 ± 0.065 | 1.21 ± 0.1 | 1.17 ± 0.13 | 1 (active)
CC(C)Cn1cc(Cl)c(=O)n(CC(C)C)c1=O | 1.12 ± 0.068 | 1 ± 0.11 | 1.01 ± 0.056 | 1.03 ± 0.037 | 1 ± 0.066 | 0.991 ± 0.19 | 0.996 (active)
CCOC(=O)C1C(=O)NC(SCC(N)=O)=C(C#N)C1c1ccccc1OCC (configuration not stated) | 0.936 ± 0.052 | 0.994 ± 0.063 | 0.926 ± 0.07 | 1 ± 0.072 | 1.25 ± 0.083 | 1.03 ± 0.098 | 1 (active)
CC1(C)OC[C@@H](COC(=O)CCc2ccc(OC[C@@H](O)CNCCNC(=O)N3CCOCC3)cc2)O1.Cl | 1.05 ± 0.079 | 0.966 ± 0.072 | 0.987 ± 0.023 | 0.985 ± 0.098 | 0.97 ± 0.11 | 0.832 ± 0.2 | 1 (active)
Cc1cc(OCC(=O)NN=Cc2ccc(O)c([N+](=O)[O-])c2)ccc1Cl | 1.03 ± 0.29 | 1.04 ± 0.092 | 1.02 ± 0.093 | 1 ± 0.041 | 1.08 ± 0.2 | 1.13 ± 0.13 | 0.998 (active)
COc1ccccc1NS(=O)(=O)c1cc2c3c(c1)CC(=O)N3CCC2 | 0.967 ± 0.088 | 1.03 ± 0.096 | 1.07 ± 0.071 | 0.992 ± 0.035 | 1.09 ± 0.15 | 0.871 ± 0.11 | 1.01 (active)
NN=C1CCCc2c1[nH]c1ccc(Cl)cc21 | 1.07 ± 0.11 | 1.04 ± 0.081 | 1.05 ± 0.056 | 0.505 ± 0.13 | 0.95 ± 0.076 | 0.873 ± 0.12 | 0.99 (active)
O=C(O)CSc1nnc(Br)n1-c1ccc(C2CC2)c2ccccc12 | 1.08 ± 0.15 | 0.924 ± 0.32 | 0.899 ± 0.05 | 0.624 ± 0.15 | 1.35 ± 0.31 | 1.28 ± 0.1 | 1 (active)
c1ccc2[nH]c(-c3cscn3)nc2c1 | 1.14 ± 0.16 | 1.16 ± 0.21 | 0.915 ± 0.055 | 0.81 ± 0.037 | 1.17 ± 0.17 | 1.04 ± 0.13 | 0.995 (active)
COc1cc(/C=C/C(=O)/C=C(O)/C=C/c2ccc(O)c(OC)c2)ccc1O | 0.662 ± 0.16 | 1.14 ± 0.32 | 2.02 ± 0.15 | 0.0871 ± 0.0028 | 0.279 ± 0.091 | 0.517 ± 0.041 | 0.272 (inactive)
CCN(CC)C(=O)Nc1ccc(OCC(O)CNC(C)(C)C)c(C(C)=O)c1 (configuration not stated) [Prestw-1132] | 1.41 ± 0.08 | 1.01 ± 0.062 | 1.16 ± 0.079 | 0.979 ± 0.059 | 1.44 ± 0.15 | 1.29 ± 0.12 | 0.997 (active)

SMILES | NF-kB reporter [1, 4] | NF-kB reporter ([1]; agonist: LPS 0.1 ug/mL) | NF-kB reporter ([1]; agonist: MPLA […]) | IRF reporter ([2]; agonist: 3'3'-cGAMP 10 ug/mL) | IRF reporter ([2]; agonist: LPS 0.1 ug/mL) | IRF reporter ([2]; agonist: MPLA […]) | viability score [3]
O=c1oc2cc(O)ccc2c2ccccc12 | 1.05 ± 0.12 | 0.932 ± 0.085 | 1.06 ± 0.038 | 0.813 ± 0.15 | 1.06 ± 0.097 | 1.28 ± 0.17 | 0.782 (active)
NC(=O)Cn1c(COc2ccccc2Cl)nc2ccccc21 | 1.35 ± 0.32 | 1.03 ± 0.051 | 0.96 ± 0.07 | 1.01 ± 0.034 | 1.26 ± 0.16 | 1.27 ± 0.21 | 0.994 (active)
COc1ccc(C=Nc2ccc(OC(C)=O)cc2)cc1 | 0.738 ± 0.16 | 1.11 ± 0.16 | 1.03 ± 0.11 | 0.588 ± 0.029 | 1.34 ± 0.13 | 1.23 ± 0.15 | 1 (active)
CC1(C)CCCC2(C)C1CCC1(C)OC(=O)CC12 (configuration not stated) | 0.532 ± 0.077 | 0.669 ± 0.11 | 0.762 ± 0.026 | 0.943 ± 0.11 | 0.929 ± 0.07 | 1.37 ± 0.18 | 0.159 (inactive)
CC1CCc2cc(F)cc3c(=O)c(C(=O)O)cn1c23 (configuration not stated) | 0.961 ± 0.13 | 1.01 ± 0.074 | 1.01 ± 0.066 | 0.955 ± 0.066 | 0.872 ± 0.031 | 0.86 ± 0.16 | 0.999 (active)
O=C(Oc1ccc(O)c(CO)c1)c1ccccc1 | 1.15 ± 0.12 | 1.08 ± 0.071 | 1.06 ± 0.086 | 0.637 ± 0.1 | 0.888 ± 0.098 | 0.769 ± 0.16 | 1 (active)
C=CCNC(=O)COc1ccccc1C | 0.782 ± 0.073 | 0.887 ± 0.042 | 0.985 ± 0.086 | 1.05 ± 0.048 | 1.36 ± 0.082 | 1.48 ± 0.16 | 1 (active)
N#Cc1nc(-c2ccc(COc3ccccc3)o2)oc1N1CCc2ccccc2C1 | 0.987 ± 0.049 | 1.13 ± 0.089 | 0.896 ± 0.05 | 0.964 ± 0.078 | 1 ± 0.16 | 0.989 ± 0.38 | 1.01 (active)
CC(=O)Oc1cc2c(s1)CCN(C(C(=O)C1CC1)c1ccccc1F)C2.Cl (configuration not stated) | 0.767 ± 0.1 | 0.727 ± 0.11 | 0.77 ± 0.043 | 0.779 ± 0.073 | 1.01 ± 0.088 | 0.998 ± 0.12 | 0.983 (active)
CCOc1ccc(-c2ccc(=O)n(CCNS(=O)(=O)CCc3ccccc3)n2)cc1 | 1.08 ± 0.081 | 1.22 ± 0.13 | 1.06 ± 0.083 | 1.2 ± 0.078 | 0.984 ± 0.07 | 1.3 ± 0.27 | 0.995 (active)
COc1ccc(-c2nc3c4cnn(-c5ccc(C)cc5C)c4ncn3n2)c(O)c1 | 1.03 ± 0.058 | 1.1 ± 0.086 | 0.991 ± 0.11 | 1.05 ± 0.059 | 1.25 ± 0.14 | 1.09 ± 0.27 | 1 (active)
CCOc1ccc(C(CN)N2CCOCC2)cc1 (configuration not stated) | 1.07 ± 0.048 | 0.934 ± 0.079 | 1.08 ± 0.075 | 0.943 ± 0.046 | 1.33 ± 0.28 | 1.29 ± 0.44 | 0.941 (active)
Cc1oncc1C(=O)NCCn1nc(C(F)(F)F)cc1C1CC1 | 1.06 ± 0.096 | 1.05 ± 0.081 | 0.991 ± 0.067 | 0.972 ± 0.039 | 0.978 ± 0.087 | 0.935 ± 0.21 | 1 (active)
Cc1cc(-c2csc(NCc3ccccc3)n2)c(C)o1.Cl | 0.766 ± 0.043 | 0.892 ± 0.13 | 1 ± 0.026 | 0.576 ± 0.026 | 0.924 ± 0.07 | 1.1 ± 0.13 | 0.991 (active)
O=C(O)CCC(=O)Nc1ccc(Br)cc1C(=O)c1ccc(Cl)cc1 | 0.993 ± 0.08 | 1.05 ± 0.058 | 0.951 ± 0.066 | 0.986 ± 0.031 | 1.31 ± 0.19 | 1.08 ± 0.18 | 1.01 (active)
COC(=O)C1=CN(C2CC2)C=C(C(=O)OC)C1c1ccccc1Cl | 1.12 ± 0.1 | 0.722 ± 0.07 | 1.1 ± 0.052 | 0.945 ± 0.11 | 0.905 ± 0.039 | 1.06 ± 0.17 | 1 (active)
CS(=O)(=O)C1CCN(C(=O)C2(c3ccccc3)CCOCC2)C1 (configuration not stated) | 0.986 ± 0.11 | 1.04 ± 0.083 | 0.927 ± 0.047 | 0.977 ± 0.068 | 1 ± 0.087 | 1.03 ± 0.33 | 1.02 (active)
Cc1ccc(COc2cccc(C=C3SC(=S)NC3=O)c2)cc1 | 0.611 ± 0.06 | 0.803 ± 0.13 | 0.992 ± 0.088 | 0.793 ± 0.08 | 1.18 ± 0.069 | 1.3 ± 0.11 | 1.02 (active)
